# Source: PubChem BioAssay AID2782 (National Center for Advancing Translational Sciences (NCATS), 2010)
# Inconclusive results are not listed. Values without a mark were called inactive. The source made the active and inactive calls. Calls follow the shape of the dose curve; as a rule, active = well fitted inhibition curve with a large enough effect in the polarisation, with a control signal flat (not every such curve was filed as active); inconclusive = small, poorly fitted or top-dose-only effect, or effect the other way, or a change in a side signal; inactive = no such curve, though single readings can be large or run the other way; the % refers to the polarisation.
# Test: Confirmation of Inhibitors Targeting the Menin-MLL Interaction in MLL Related Leukemias: Competition With Texas Red Labeled MLL-derived Mutant Peptide
# Conditions: fluorescence polarization, Texas Red MLL peptide displacement; series mostly up to 94.6 µM; FP change, negative = inhibition: at the top concentration
# From the text: qHTS Assay for Inhibitors Targeting the Menin-MLL Interaction in MLL Related Leukemias
# NIH Chemical Genomics Center [NCGC]
# NIH Molecular Libraries Probe Centers Network [MLPCN]
# Assay Submitter (PI): Jolanta Grembecka, Tomasz Cierpicki, University of Virginia
# Translocations of the MLL (Mixed Lineage Leukemia) gene are frequently found in human leukemias affecting both children and adults. Fusion of MLL to one of more than 60 genes results in generation of oncogenic proteins upregulating Hox genes, which are vital to blood cell development. Patients harboring fusion of the MLL gene suffer from aggressive leukemias and respond poorly to available therapies. All of the oncogenic fusion proteins have a preserved N-terminal fragment of MLL that has been identified to interact with menin. It has been recently discovered that association with menin is critical to the leukemogenic activity of the MLL fusion oncoproteins. Selective targeting of the menin-MLL interaction could provide an attractive therapeutic approach to develop novel drugs for MLL-related leukemias. Small molecules blocking the menin-MLL interaction should reverse the oncogenic potential of MLL fusion proteins.
# We have developed and optimized a fluorescence polarization-based assay for the identification of Menin-MLL inhibitors. The assay was run employing two different MLL-derived peptides. The present assay uses a 12 amino acid peptide labeled with fluorescein at its N-terminus. This peptide consists of the menin high affinity binding motif from MLL and is potently bound by menin. Another peptide with a mutated sequence, labeled with Texas Red, was used in parallel as a less stringent screen for inhibitors.
# The present assay was run to confirm the activity of hits from the primary screen using the peptide with a mutated sequence, labeled with Texas Red.
# The Menin protein, the MLL-wild type (w.t.) derived peptide (N-terminal 12 amino acids), the MLL-derived peptide labeled with Texas Red and the MLL-w.t. peptide labeled with Fluorescein were kindly supplied by laboratory of Dr. Jolanta Grembecka, University of Virginia. All protein and peptide solutions were stored in single use aliquots at -80C. The Eu3+ Cyrptate-conjugated mouse monoclonal antibody anti-6 Histidine (Eu3+-AB) and the Streptavidin-XL665 conjugate (XL665) were purchased from Cisbio International (Bedford, MA). All antibody and XL665 conjugate solution stocks were stored in single use aliquots at -20C. The Buffer components for all assays were purchased from Sigma-Aldrich (St. Louis, MO) and Invitrogen (Carlsbad, CA).
# 1. FP reaction buffer: 50 mM Tris-HCl pH 7.5, 50 mM NaCl, 1mM DTT.
# Before use, 0.05% BSA is added.
# 2. Menin protein, MLL-w.t. labeled with fluorescein, MLL-mutant peptide labeled with texas red.
# Stored in singe use aliquots at -80C.
# 3. MLL-w.t. unlabeled peptide as positive control: 10 uM final in FP buffer.
# 1. Prepare Menin at 200 nM, MLL-w.t.-fluorescein at 25 nM, and MLL-mutant-texas red at 50 nM mixture in FP buffer.
# 2. Prepare Menin at 200 nM, MLL-w.t.-fluorescein at 25 nM, MLL-mutant-texas red at 50 nM, and 10 uM MLL-w.t. unlabeled mixture in FP buffer.
# 3. Prepare MLL-w.t.-fluorescein at 25 nM and MLL-mutant-texas red at 50 nM mixture in FP buffer.
# 3. Dispense 4 ul per well of reagent in step 1 in columns 2, 4 - 48 in a black 1536 well plate, dispense 4 ul per well of reagents from steps 2 and 3 in columns 1 and 3 respectively. Incubate plate at ambient for 15 minutes.
# 4. Transfer 23 nl per well of compound to plate and incubate at ambient for 1 hr.
# 5. Read fluorescence polarization for each label using the PerkinElmer Envision.
# Envision protocol for fluorescein: FITC FP Dual Enh Mirror, Excitation filter 480, Emission filter (1) P-pol 535, Emission filter (2) S-pol 535
# Envision protocol for texas red: FP Dual Enh Mirror, Excitation filter 555, Emission filter (1) P-pol 632, Emission filter (2) S-pol 632
# % is scaled to controls: 0 for no effect and ±100 for the full control effect; potency is read from the fitted curve at half-maximal effect.
Structure (SMILES),"FP change, negative = inhibition",Potency
COc1ccc(NC(=O)NC2(C(=O)N3CCOCC3)CCCCC2)cc1,2.58%,–
CC1(C)CN=C(N2CCN(c3ncnc4sc5c(c34)CCCC5)CC2)S1,–,14.2 µM (active)
CCCc1nc2c(=O)[nH]c3ccccc3c2o1,10.2%,–
C=C(C)CNC(=S)Nc1cccc2cnccc12,5.3%,–
O=C(Nc1cc(Br)ccc1O)c1cc(-c2ccccc2)on1,–,20 µM (active)
O=C(CSc1nnc(-c2c[nH]c3ccccc23)o1)c1ccc(-c2ccccc2)cc1,–,35.5 µM (active)
CCOC(=O)Cn1c2ccccc2n2nc(CCC(=O)O)c(=O)nc12,-1.21%,–
COc1ccccc1N(CC1CO1)S(=O)(=O)c1ccccc1 (stereo not given),6.9%,–
COC(=O)COc1ccc(C(C2C(=O)CC(C)(C)CC2=O)C2C(=O)CC(C)(C)CC2=O)cc1,-18%,–
CCCC(c1nnnn1Cc1ccco1)N1CCN(C2CCCC2)CC1 (stereo not given),–,79.4 µM (active)
O=C(Nc1cccn(Cc2c(Cl)cccc2Cl)c1=O)c1c(Cl)cccc1Cl,36.9% [at 288 µM],–
c1cc(CN2CCCNCCNCCCNCC2)ccc1CN1CCCNCCNCCCNCC1,–,22.4 µM (active)
CN(C)C(CNc1ncnc2sc3c(c12)CCCCC3)c1ccco1 (stereo not given),–,141 µM (active)
c1ccc2c(c1)nc(N1CCOCC1)c1c3ccccc3[nH]c21,41.2% [at 288 µM],–
O=C(/C=C/c1ccccc1)Nc1nnc(SCC(=O)c2ccc3ccccc3c2)s1,–,17.8 µM (active)
COc1cc(SC)ccc1C(=O)Nc1cccc(C2OCCCO2)c1,-15.2% [at 288 µM],–
NS(=O)(=O)c1ccc(NC(=O)c2ccc(S(=O)(=O)N3CCc4ccccc43)cc2)cc1,–,20 µM (active)
CNC[C@H](CC1CCCCC1)NC[C@H](Cc1ccccc1)NCCC12CC3CC(CC(C3)C1)C2,–,63.1 µM (active)
O=C(NCC1CCCO1)c1ccc(OC2CCN(C(=O)C3CC3)CC2)cc1 (stereo not given),14.1%,–
CCN1C(=O)[C@@H]2C(C(=O)c3cnccn3)=NN[C@@H]2C1=O,-4.09%,–

Structure (SMILES),"FP change, negative = inhibition",Potency
CCC(c1nnnn1Cc1ccc(F)cc1)N1CCN(C2CCCCC2)CC1 (stereo not given),–,35.5 µM (active)
COc1cccc(NC(=O)N2CCCc3ccccc32)c1,18.2%,–
COCC(=O)Nc1cccc2ccccc12,-27.4%,–
COc1ccc(Cn2nnnc2C(c2ccc3ncccc3c2)N2CCN(C3CCCCC3)CC2)cc1 (stereo not given),–,89.1 µM (active)
CCc1nn(C)c2c(=O)c(=O)c2n(C)[nH]1,-13%,–
CN(C)c1ccc(C2CC(=O)C=C(Nc3ccccc3N)C2)cc1 (stereo not given),–,63.2 µM (active)
CCc1ccc(CNC(=O)CCS(=O)(=O)Cc2ccccc2F)cc1,20.1%,–
Cn1c(=O)[nH]c(=O)c2c1nc(Br)n2CCSc1nc2ccccc2o1,-7.1% [at 288 µM],–
O=C(C[N+]12CC[N+](CC(=O)c3ccc(F)cc3)(CC1)CC2)c1ccc(F)cc1,–,35.5 µM (active)
OC(c1ccccn1)(c1ccccn1)c1ccccn1,-1.99% [at 288 µM],–
Cc1c(C(=O)OCC(=O)Nc2ccc(S(N)(=O)=O)cc2)oc2c1ccc1ccccc12,62.1% [at 288 µM],–
O=C(CCN1CCN(c2ccc([N+](=O)[O-])cc2)CC1)c1ccc(Cl)cc1,-16.1% [at 288 µM],–
CCOC(=O)N1CCN(Cc2nnc(-c3ccccc3C)o2)CC1,17.8%,–
Nc1cccc2c1C(=O)N(C(=O)c1ccco1)C2=O,-17.4%,–
O=C(NC(=S)Nc1nc(-c2ccc(Br)cc2)cs1)c1cccnc1,31.5% [at 288 µM],–
NC(=NCCCCCCN=C(N)/N=C(\N)Nc1ccc(Cl)cc1)/N=C(\N)Nc1ccc(Cl)cc1,–,70.8 µM (active)
CCCn1c(=O)c(C(=O)Nc2ccccc2C(=O)OCC)c(O)c2ccccc21,21.8% [at 288 µM],–
COc1ccccc1CNCC(=O)Nc1ccc(C#N)cc1,-25.5% [at 288 µM],–
O=C1Cc2ccccc2Sc2c(OCCN3CCCCC3)cccc21,–,126 µM (active)
COc1ccccc1/C=N/n1c(N)c(S(=O)(=O)c2cccs2)c2nc3ccccc3nc21,34.1% [at 288 µM],–
